TrxR1 substrate = qHTS Assay for Substrates of Mammalian Selenoprotein Thioredoxin Reductase 1 (TrxR1): qHTS. purified TrxR1 substrate turnover, NADPH consumption readout. Potency, µM (top dose mostly 114 µM), without a hit: top-dose activity change, negative = substrate turnover. hit rate 0.01% among 390,000. AID 588456, 2011; note: potency is the fitted concentration of half-maximal effect; nearly all actives have a fitted effect of over 50% in size
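Rat TrxR1, dispensed at 90 nM, was prereduced with 400 uM NADPH (final) for 5 min at ~22 deg C, then incubated with compound 15 min before 400 uM selenite. A first-read NADPH fluorescence drop versus no-compound background flagged substrates.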
RORg inh = qHTS for inhibitors of ROR gamma transcriptional activity. Nuclear receptor ROR-gamma (Mus musculus), P51450. Potency, µM (titrated, usually from 53.6 µM), for the others: top-dose activity change, negative = inhibition, actives largely listed as inhibitors. Drosophila S2 Gal4-RORgamma UAS-luciferase reporter, 20 h. hit rate 5.4% among 310,000; note: potency is the fitted concentration of half-maximal effect; nearly all actives have a fitted effect of over 60% in size
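Read-out: Photinus luciferase luminescence; inhibitors lower reporter signal. Insect Schneider cells with Gal4-ROR gamma fusion under metallothionein promoter, UAS reporter; 700 uM final copper sulfate induction, 20 hr, ambient temperature.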
GALK inhibitor = qHTS Assay for Inhibitors of Human Galactokinase (GALK) | hit rate 0.007% among 270,000 | Potency, µM (titrated, usually from 57.5 µM), without a hit: at the top dose activity change, negative = inhibition, hits mostly inhibitors | P51570 | Purified GALK, Kinase-Glo residual ATP luminescence; note: potency is the fitted concentration of half-maximal effect
Target sequence (P51570 whole entry, looked up): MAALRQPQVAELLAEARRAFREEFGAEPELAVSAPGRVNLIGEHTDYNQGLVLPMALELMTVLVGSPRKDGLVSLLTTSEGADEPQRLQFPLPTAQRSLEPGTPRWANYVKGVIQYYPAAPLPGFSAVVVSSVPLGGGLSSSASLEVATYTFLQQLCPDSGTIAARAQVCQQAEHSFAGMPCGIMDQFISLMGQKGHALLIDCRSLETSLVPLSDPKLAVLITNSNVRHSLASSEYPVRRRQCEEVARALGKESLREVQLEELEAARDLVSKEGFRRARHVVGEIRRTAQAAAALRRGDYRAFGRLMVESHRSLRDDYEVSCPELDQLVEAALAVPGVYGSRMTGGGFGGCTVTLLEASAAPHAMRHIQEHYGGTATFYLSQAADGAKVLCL
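5 nM enzyme, 35 uM ATP, 100 uM galactose, 20 mM HEPES pH8.0, 5 mM MgCl2; 1 h RT; residual ATP by Kinase-Glo Plus luminescence, qHTS format.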
TrxR1 inh = qHTS Assay for Inhibitors of Mammalian Selenoprotein Thioredoxin Reductase 1 (TrxR1): qHTS; recombinant rTrxR1, NADPH fluorescence consumption, selenite substrate; Potency, µM (doses to about 114 µM), inactives show top-dose activity change, negative = inhibition, usual class: inhibitors; hit rate 1% among 390,000; note: potency is the fitted concentration of half-maximal effect; nearly all actives have a fitted effect of over 65% in size
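Rat TrxR1 (90 nM in the dispensed reagent) was pre-reduced with 400 uM NADPH for 5 min at room temperature, then incubated with compound for 15 min. After 400 uM selenite was added, NADPH fluorescence (Ex 340/Em 450 nm) was followed for 8 min.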
FBPA coupling cs = qHTS Assay for Inhibitors of Fructose-1,6-bisphosphate Aldolase from Giardia Lamblia: Coupling assay counterscreen; coupling enzyme system counterscreen, AmpLite Red fluorescence; activity change, negative = inhibition, % at 58.2 µM, hits read low; hit rate 0.67% among 290,000; AID 2472, 2010; in the data active = activity change below about -30%
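Final compound at 57.5 uM, incubated 10 min at RT with coupling enzyme reagent (glyceraldehyde-3-phosphate), then 20 min with substrate and AmpLite Red detection. Fluorescence read at 525/598 nm; tests interference with the coupling assay, not aldolase inhibition.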
Gal4-VP16 FLuc = VP16 counterscreen qHTS for inhibitors of ROR gamma transcriptional activity. Potency, µM (doses to about 53.6 µM), without a hit: top-dose activity, negative = inhibition, hits mostly inhibitors. hit rate 3.5% among 310,000. AID 2546, 2010. Drosophila S2 Gal4-VP16 UAS-luciferase, luminescence, 20 h;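 note: Gal4-VP16 expression switched on by copper sulfate through the metallothionein promoter; potency is the fitted concentration of half-maximal effect; nearly all actives have a fitted effect of over 50% in size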
Starred values were filed as active, the others as inactive; ? = inconclusive; . = not tested or not shown; [ ] = dose if it differs, or a comment. A selection: hits, their analogues and other compounds. The true share with any hit is near 5.9%. Unless noted, calls come from the whole dose curve; as a rule, active = well fitted curve in the direction sought with a large enough effect; inconclusive = small, poorly fitted or top-dose-only effect, or another doubt; inactive = no such curve, though single readings can be large; an effect the other way counts as inactive or inconclusive. % is set by controls: 0 for no effect and ±100 for the full control effect.

SMILES	TrxR1 substrate	RORg inh	GALK inhibitor	TrxR1 inh	FBPA coupling cs	Gal4-VP16 FLuc
CC(=O)Nc1ccc(S(=O)(=O)NNC2=NS(=O)(=O)c3ccccc32)cc1	0%	10µM*	-2%	8%	14	-24%
Oc1cccc(/C=N/N=C/c2cccc(O)c2O)c1O	4%[57.1 µM]	?	1%	8%[57.1 µM]	0	?
COc1ccc(C(=O)CSc2nnc(-c3cccnc3)n2Cc2ccco2)cc1	-9%	7%	0%	50µM*	-1	0%
CC1=CC(=O)C=C(C)C1=NOS(=O)(=O)c1ccccc1	-14%	18µM*	1%	?	-87*	18µM*
CCN(CC)CC(C)CNC(=O)CC(C(=O)N1CCc2ccccc21)n1ccnc1 (stereo not drawn)	-4%	11µM*	0%	12%[57.1 µM]	2	-7%
CC(C1CC2CCC1C2)n1c(-c2ccco2)n[nH]c1=S (stereo not drawn)	7%[57.1 µM]	1.3µM*	5%	-12%[57.1 µM]	-5	6.3µM*
Cc1ccc(OCC(=O)NNC(=O)c2ccc(NC(=O)C3CC3)cc2)c(C)c1	3%	?	-1%	24%	0	-1%
COc1cc(O)c(C(CC(=O)N2CCCC(C)C2)c2ccc(N(C)C)cc2)c(OC)c1 (stereo not drawn)	-6%	2µM*	-1%	-1%	-4	-9%
CCCCN(c1ccccc1)S(=O)(=O)c1cccc2cccnc12	4%	-35%	.	14%	-2	14µM*
Oc1c(Br)cc(Br)cc1C=Nc1ccc2c(c1)OCO2	-3%	18µM*	-1%	-12%	-3	?
CC12CC3CC(C)(C1)CC(C(=O)Nc1nncs1)(C3)C2	-11%	?	-1%	-11%	0	18µM*
Cn1c(=N)n(CC(=O)C(C)(C)C)c2ccccc21	-8%[57.1 µM]	11µM*	-4%	8%	3	?
CC1=C(C(=O)N(C)C)C(c2cccs2)NC(=O)N1 (stereo not drawn)	8%	19%	1%	19%	-1	-1%
CC1CCN(C(=O)c2[nH]cnc2C(=O)N[C@@H](CCCCNC(=O)OC(C)(C)C)C(=O)OC(C)(C)C)CC1	3%	-45%	-2%	16%	7	-20%
COc1ccc(CC(NC(C)=O)C(=O)NC2CCN(C(=O)C3CCCCC3)CC2)c(OC)c1 (stereo not drawn)	-9%	-1%	1%	-21%	-3	-6%
CCC(C)c1ccc(NC(=S)NN2CCOCC2)cc1 (stereo not drawn)	-12%	2.2µM*	0%	-24%	-1	4.5µM*
COc1ccc(NC(=O)CSc2nc3c([nH]c4ccccc43)c(=O)n2C)c(OC)c1	3%	-21%	7%	4%	.	2%
COc1ccc(NC(=O)N2CCN(Cc3nc4ccc(C)cc4o3)CC2)cc1OC	4%[57.1 µM]	.	.	8%[57.1 µM]	.	.
NC(N)=NC(=S)Nc1ccc(Cl)cc1	-1%	?	1%	-10%	4	?
CN(C)[C@@H]1C(=O)C(C(N)=O)=C(O)[C@]2(O)C(=O)C3=C(O)c4c(O)ccc(Cl)c4[C@H](O)[C@H]3C[C@@H]12	.	7%[16.9 µM]	.	.	-3	-5%[17 µM]
Cc1ccc(NC(=O)CN2C(=S)NC(C)(C)CC2C)cc1Cl (stereo not drawn)	7%[57.1 µM]	14µM*	1%	15%[57.1 µM]	1	?
O=C(CSc1ccc(Cl)cc1)Nc1nnc(-c2ccco2)o1	-2%	.	.	-9%	.	.
CCn1cc(-c2cc(C(=O)O)c3ccccc3n2)cn1	171%	5.6µM*	1%	-27%	-6	?
CCN(CCCNC(=O)COc1cc(=O)n(C)c2ccccc12)c1ccccc1	-7%	-4%	-3%	-10%	0	-4%
C(=C\n1nnc2ccccc21)/c1ccc[nH]1	2%	.	.	13µM*	.	.
SMILES	TrxR1 substrate	RORg inh	GALK inhibitor	TrxR1 inh	FBPA coupling cs	Gal4-VP16 FLuc
Cc1ccc(/C=N/n2c(-c3cccc(Cl)c3)n[nH]c2=S)o1	-3%	5µM*	5%	-22%	-2	?
COc1ccc(NC(=S)Nc2nc(CC(=O)Nc3ccccc3OC)cs2)cc1	0%	1.8µM*	3%	1µM*	-1	4.5µM*
CC(=O)N1c2ccccc2C2CCCC[C@@H]21 (stereo partly drawn)	0%	.	.	4%	.	.
Cc1cc(N2CCOCC2)nc2ccc(NC(=O)CCC(=O)N3CCCCC3)cc12	157%	-2%	-1%	-8%	1	-2%
CCOc1ccc(NC(=S)NCCCc2ccccc2)cc1	0%[57.1 µM]	5µM*	-3%	7%[57.1 µM]	0	?
COc1cccc(NC(=S)N(CCC(C)C)C(C)c2ccncc2)c1 (stereo not drawn)	4%	-39%	-1%	13%	6	8%
Cc1nn(C)cc1/C=N/NC(=S)Nc1ccc(Cl)cc1Cl	-5%	0.56µM*	.	8%	2	2.8µM*
Cc1ccc2sc(N(CCCN(C)C)C(=O)c3nc4ccccc4s3)nc2c1C	12%	-24%	7%	-7%	2	6%
COc1ccc(CNC(=O)CS(=O)Cc2nc(-c3ccc(OC)c(OC)c3)oc2C)cc1 (stereo not drawn)	8%	1%	-7%	-19%	.	1%
Cc1cc(OCC(=O)NNC(=S)NC(=O)c2ccc(Br)o2)ccc1Cl	4%	7.9µM*	-1%	-9%	.	-21%
O=c1c2c(nc3cc(-c4cccc(Cl)c4)[nH]n13)CCC2	11%[57.1 µM]	?	-3%	-5%[57.1 µM]	-2	-26%
CCC(=O)NC(c1cccs1)c1ccc2cccnc2c1O (stereo not drawn)	-9%	0.5µM*	1%	4%[57.1 µM]	0	1.1µM*
O=C(CCBr)Nc1cccc2cccnc12	8%	.	.	?	.	.
CCOC(=O)c1sc(NC(=O)Nc2ccccc2F)nc1C	-3%	7.9µM*	1%	17%	1	8.9µM*
COc1cccc(CNC(=O)CCNC(=O)C2CCN(S(=O)(=O)c3ccccc3)CC2)c1	21%	12%	2%	4%	.	-3%
CC(C)NC(=S)NC(=O)/C=C/c1ccc(F)cc1	-7%	1.8µM*	2%	-24%	-1	7.1µM*
C[C@@H]1CN([C@H](C)CO)C(=O)c2cccc(NS(=O)(=O)c3cccs3)c2O[C@H]1CN(C)Cc1ccccc1	8%[57.1 µM]	.	.	16%[57.1 µM]	.	.
O=C(CN1CCCCC1)N1CCCc2ccccc21	13%	21%	3%	38%	0	10%

Source: PubChem (National Center for Advancing Translational Sciences (NCATS))
